From PubChem BioAssay come the findings set out here.

For test [1], the system named is PRMT1 (protein arginine N-methyltransferase 1). Briefly: PRMT1 binders on small-molecule microarrays, primary screen, biochemical, small-molecule microarray, 635 nm fluorescence (AID 1088).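 Also: binding of Prmt1 protein to compounds spotted on small-molecule microarray slides.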 The settings on record: small-molecule microarray binding, higher = more signal.
The nature of test [2]: yeast growth modulation, basal conditions, primary screen, YJM789 clinical isolate, OD600, 24 h (AID 1089).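 Also: growth of clinical yeast isolate S. cerevisiae YJM 789 seeded 1000 cells per well; test concentration not given here.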 The settings on record: S. cerevisiae YJM789 growth, higher = more signal, called active from +8 up or from −8 down.
The nature of test [3]: fission yeast growth modulation, primary screen, strain 972, OD600, 24 h, no modulator (AID 1090).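 Also: basal condition with compound alone and no growth modifier present; test concentration not given here.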 The conditions noted are these: S. pombe 972 growth, higher = more signal, called active from +8 up or from −8 down.
A short description of test [4]: S. cerevisiae growth modulation with rapamycin, primary screen, strain BY4716, OD600, 96 h (AID 1091). Also: test concentration not given here. The settings on record: higher = more signal, called active from +8 up or from −8 down.
Test [5] concerns the target Torsin-1A-interacting protein 2 (Homo sapiens) (UniProt Q8NFQ8). Briefly: LULL1 binders on small-molecule microarray, primary screen, cell lysate, human LULL1 lysate, 635/667 nm fluorescence (AID 1092).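 Also: probe is lysate of COS7 cells overexpressing human LULL1; score merges per-feature 667 nm fluorescence with signal-to-noise.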 The settings on record: hLULL1 lysate binding, 635 nm fluorescence, higher = more signal.
A short description of test [6]: E. coli growth modulation, two-sided OD650, primary screen, E. coli filamentation project, strain DRC41, 24 h (AID 1093).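 Also: MC1000 strain lacking acrAB efflux and sulA so SOS filamentation is blocked; test concentration not given here.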 The settings on record: OD650, 24 h, higher = more signal, called active from +8 up or from −8 down.
Test [7] in a line: small-molecule microarray binders of probe aLefty2, primary screen, biochemical, biotinylated probe, 635/667 nm fluorescence (AID 1094).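 Also: score merges spot fluorescence near 667 nm with spot signal-to-noise ratio.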 The conditions noted are these: higher = more signal.
Test [8] has as its system Noggin (protein binding on small-molecule microarray). Briefly: Noggin binders on small-molecule microarray, primary screen, biochemical, 635/667 nm fluorescence (AID 1095).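 Also: score merges 667 nm feature fluorescence with signal to noise over triplicate slides.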 The conditions noted are these: 635 nm fluorescence, higher = more signal.
Test [9] deals with Neurogenic locus notch homolog protein 3 (Homo sapiens) (UniProt Q9UM47). Briefly: NOTCH3 binders on small-molecule microarray, primary screen, biochemical, 635/667 nm fluorescence (AID 1096). The conditions noted are these: NOTCH3 binding, 635 nm fluorescence, higher = more signal.
A short description of test [10]: small-molecule microarray binders of probe aEGFR, primary screen, biochemical, biotinylated probe, 635/667 nm fluorescence (AID 1097).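 Also: probe is a biotinylated anti-EGFR antibody binding compounds printed on slides; score combines fluorescence near 667 nm and signal to noise of each spot.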 The settings on record: higher = more signal.

Calls of active or inactive are those of the source.

Chain of Neurogenic locus notch homolog protein 3 (Homo sapiens) (Q9UM47 whole entry, looked up): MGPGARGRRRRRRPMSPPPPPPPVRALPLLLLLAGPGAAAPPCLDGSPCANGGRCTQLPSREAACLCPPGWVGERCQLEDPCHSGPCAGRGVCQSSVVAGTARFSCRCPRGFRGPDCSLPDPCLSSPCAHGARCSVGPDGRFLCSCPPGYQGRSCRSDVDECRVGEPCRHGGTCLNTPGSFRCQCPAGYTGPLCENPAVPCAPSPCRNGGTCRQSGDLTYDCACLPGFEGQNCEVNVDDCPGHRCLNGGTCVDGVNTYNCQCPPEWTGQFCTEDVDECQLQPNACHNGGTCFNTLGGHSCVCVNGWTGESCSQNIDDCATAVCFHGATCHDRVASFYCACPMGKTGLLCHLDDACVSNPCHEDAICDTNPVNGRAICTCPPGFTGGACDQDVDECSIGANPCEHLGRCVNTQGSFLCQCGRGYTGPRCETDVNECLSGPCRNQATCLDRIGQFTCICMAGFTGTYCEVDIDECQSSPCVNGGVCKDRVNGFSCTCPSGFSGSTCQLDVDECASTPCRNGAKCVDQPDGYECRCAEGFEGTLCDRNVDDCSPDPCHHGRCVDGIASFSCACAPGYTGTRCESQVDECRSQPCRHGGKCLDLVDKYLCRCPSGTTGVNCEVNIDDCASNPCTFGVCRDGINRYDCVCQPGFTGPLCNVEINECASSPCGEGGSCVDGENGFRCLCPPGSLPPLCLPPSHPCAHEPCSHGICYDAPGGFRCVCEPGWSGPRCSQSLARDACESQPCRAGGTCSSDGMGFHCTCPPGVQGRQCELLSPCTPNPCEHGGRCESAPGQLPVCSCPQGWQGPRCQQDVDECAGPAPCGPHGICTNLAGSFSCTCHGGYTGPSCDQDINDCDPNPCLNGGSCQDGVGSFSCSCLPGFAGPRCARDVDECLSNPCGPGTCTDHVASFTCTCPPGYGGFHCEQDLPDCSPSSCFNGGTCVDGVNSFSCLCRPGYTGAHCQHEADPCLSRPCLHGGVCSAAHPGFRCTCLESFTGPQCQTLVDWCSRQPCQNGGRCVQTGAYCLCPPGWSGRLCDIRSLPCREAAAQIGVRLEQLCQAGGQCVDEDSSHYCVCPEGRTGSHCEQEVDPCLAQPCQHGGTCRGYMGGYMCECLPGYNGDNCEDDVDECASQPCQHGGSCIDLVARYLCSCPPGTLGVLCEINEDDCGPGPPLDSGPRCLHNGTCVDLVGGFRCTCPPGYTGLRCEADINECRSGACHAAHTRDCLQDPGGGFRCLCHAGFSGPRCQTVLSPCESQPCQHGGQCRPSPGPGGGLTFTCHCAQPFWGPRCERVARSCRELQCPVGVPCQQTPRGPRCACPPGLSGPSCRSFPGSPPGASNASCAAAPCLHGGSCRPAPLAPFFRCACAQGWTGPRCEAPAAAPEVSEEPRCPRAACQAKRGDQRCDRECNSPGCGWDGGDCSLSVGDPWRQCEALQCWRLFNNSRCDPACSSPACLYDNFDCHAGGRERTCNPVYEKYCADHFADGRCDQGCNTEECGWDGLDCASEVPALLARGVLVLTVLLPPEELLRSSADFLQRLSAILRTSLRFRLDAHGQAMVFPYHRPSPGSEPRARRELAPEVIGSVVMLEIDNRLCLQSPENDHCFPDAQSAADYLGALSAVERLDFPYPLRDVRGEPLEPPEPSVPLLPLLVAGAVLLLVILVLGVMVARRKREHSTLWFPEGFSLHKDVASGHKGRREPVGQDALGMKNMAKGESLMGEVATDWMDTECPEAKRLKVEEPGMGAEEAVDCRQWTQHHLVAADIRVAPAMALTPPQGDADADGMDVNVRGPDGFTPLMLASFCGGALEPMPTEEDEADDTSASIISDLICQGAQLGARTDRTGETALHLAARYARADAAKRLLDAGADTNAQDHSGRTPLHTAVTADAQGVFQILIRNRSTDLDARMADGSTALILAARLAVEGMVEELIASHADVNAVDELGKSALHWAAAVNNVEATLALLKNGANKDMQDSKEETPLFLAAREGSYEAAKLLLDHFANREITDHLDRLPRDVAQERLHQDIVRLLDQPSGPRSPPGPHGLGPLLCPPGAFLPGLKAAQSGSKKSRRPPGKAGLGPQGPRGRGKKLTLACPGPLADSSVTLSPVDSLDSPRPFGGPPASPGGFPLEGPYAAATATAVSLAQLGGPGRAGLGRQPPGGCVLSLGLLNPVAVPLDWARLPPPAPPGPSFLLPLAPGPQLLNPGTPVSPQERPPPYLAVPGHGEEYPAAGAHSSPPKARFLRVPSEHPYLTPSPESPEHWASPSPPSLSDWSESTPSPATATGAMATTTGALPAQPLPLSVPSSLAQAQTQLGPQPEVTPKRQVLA
Chain of Torsin-1A-interacting protein 2 (Homo sapiens) (Q8NFQ8 whole entry, looked up): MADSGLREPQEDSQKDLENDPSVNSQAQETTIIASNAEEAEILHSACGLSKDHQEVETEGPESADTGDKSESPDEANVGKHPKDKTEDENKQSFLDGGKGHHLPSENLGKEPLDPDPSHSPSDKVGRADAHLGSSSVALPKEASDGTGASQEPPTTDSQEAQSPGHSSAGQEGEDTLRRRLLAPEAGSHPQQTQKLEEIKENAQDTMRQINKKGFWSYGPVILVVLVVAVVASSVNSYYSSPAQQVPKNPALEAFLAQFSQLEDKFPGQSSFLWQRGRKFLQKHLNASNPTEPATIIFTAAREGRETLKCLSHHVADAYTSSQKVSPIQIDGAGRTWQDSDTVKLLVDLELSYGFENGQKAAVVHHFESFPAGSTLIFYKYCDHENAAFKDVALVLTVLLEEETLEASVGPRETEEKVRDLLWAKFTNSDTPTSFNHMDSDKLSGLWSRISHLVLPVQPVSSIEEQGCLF

On to `COc1ccc([Si](C)(C)[C@@H]2[C@@H](CC(=O)N3CCC[C@H]3CO)O[C@]3(C(=O)N(Cc4cccc(I)c4)c4ccccc43)[C@H]2C)cc1`, for which the composite z-score in [1] is 1.53; in test [5] it was 0.175; in test [7] it was 0.0678; in test [8] it was 1.62; in [9], 1.08; in test [10] it was 0.0807. The z-score in test [2] was -1.23 (inactive); in test [3] it was 0.0115 (inactive); in [4] it was 1.14 (inactive); in test [6] it was 0.25 (inactive).
Take `COc1cc(CO)cc(I)c1O[C@H]1C=C(C(=O)NCCO)C[C@@H](NC[C@@H]2CCCO2)[C@@H]1O`: the composite z-score was 1.35 in test [1]; 1.91 in test [5]; -0.17 in [7]; 1.26 in test [8]; 0.554 in [9]; -0.0033 in [10]. Further, the z-score was -0.396 (inactive) in test [2], -0.424 (inactive) in test [3], -0.0698 (inactive) in test [4] and 1.6 (inactive) in test [6].
For `CCOc1cc(C(O)C2C=CC3C(=O)N(c4ccccc4)C(=O)C3N2Nc2ccc(C(C)C)cc2)ccc1O` (stereo not given), the composite z-score in [1] was 1.55; in test [5], 3.42; in test [7], 0.0261; in test [8], 0.107; in test [9] it was 1.1; in [10] it was -0.0581. Moreover, the z-score in test [2] was 0.471 (inactive); in test [3], -1.28 (inactive); in test [4] it was 0.597 (inactive); in test [6], -1.14 (inactive).
Consider `C=CCC(OC(C)=O)[C@@H]1[C@@H](N(Cc2cc3ccccc3o2)C(=O)Cc2ccc(OC)cc2)c2cc(OCCCO)ccc2N1C(=O)c1ccc2ccccc2c1` (stereo not given in full), for which the composite z-score was -0.843 in [1]; -0.266 in test [5]; -0.0097 in test [7]; -0.104 in test [8]; -0.379 in [9]; -0.201 in [10]. In addition, the z-score in test [2] was -0.179 (inactive); in test [3] it was 0.568 (inactive); in test [4] it was 0.194 (inactive); in [6] it was -0.457 (inactive).
As to `CC(CO)N1C(=O)[C@@H]2C3C(=O)OCCC/C=C\[C@H]3OC23C=CCN(CCN2CCOCC2)C(=O)[C@@H]13` (stereo not given in full), the composite z-score was 0.871 in [1]; -0.675 in [5]; -0.207 in [7]; -0.0152 in test [8]; 0.159 in test [9]; -0.187 in [10]. Further, the z-score in [2] is -0.321 (inactive); in [3] it was -0.802 (inactive); in test [4] it was -0.215 (inactive); in test [6], -0.19 (inactive).
For the compound `COc1ccc([Si](C)(C)[C@@H]2[C@@H](CCn3cc(CCO)nn3)O[C@]3(C(=O)N(Cc4cccc(N5C(=O)c6cccc7cccc5c67)c4)c4ccccc43)[C@H]2C)cc1`, the composite z-score in test [1] is 1.55; in [5] it was 1.76; in test [7] it was -0.0956; in test [8], 1.14; in test [9], 0.903; in [10] it was -0.125. For the same compound, the z-score in [2] was 1.29 (inactive); in test [3], 1.56 (inactive); in test [4], 20.9 (active); in test [6] it was 1.17 (inactive).
In the case of `Cc1c(NC(=O)/C(C#N)=C/c2cccc([N+](=O)[O-])c2)c(=O)n(-c2ccccc2)n1C`, the composite z-score in [1] is 0.366; in test [5], 1.92; in [7], -0.26; in test [8], 0.21; in [9], 1.07; in test [10] it was 0.006. In addition, the z-score in [2] is -3.18 (inactive); in [3], -2.55 (inactive); in [4] it was -2.2 (inactive); in test [6], 0.0751 (inactive).
Regarding `CCCCC(=C=CC[C@H](O)c1cccc(OCCO)c1)C[C@H](O)c1ccccn1`, the composite z-score in test [1] is 0.483; in test [5], -0.639; in [7] it was -0.165; in [8], 0.395; in test [9] it was -0.153; in test [10] it was -0.13. Further, the z-score in test [2] is -1.2 (inactive); in test [3] it was -1.12 (inactive); in [4], -1.68 (inactive); in test [6], 1.34 (inactive).
As to `C#CCN(C/C=C/c1ccccc1)[C@H](CO)c1ccccc1`, the composite z-score in test [1] was -0.019; in test [5], 0.0638; in test [7], -0.319; in test [8], 1.12; in [9], 0.39; in test [10] it was -0.215. Besides, the z-score in [2] was -3.99 (inactive); in test [3], -21.4 (active); in test [4], -1.64 (inactive); in test [6] it was 0.408 (inactive).
As to `CCN(CC)c1ccc(N2CC=CC34O[C@@H]5C=CCOC(=O)[C@@H]5[C@H]3C(=O)N(CCCCCCO)[C@@H]4C2=O)cc1` (stereo not given in full), the composite z-score was 0.933 in test [1]; 2.63 in test [5]; -0.192 in [7]; -0.526 in [8]; -0.136 in [9]; -0.0987 in test [10]. Further, the z-score is -0.259 (inactive) in test [2], -0.53 (inactive) in [3], -0.975 (inactive) in test [4] and 2.24 (inactive) in test [6].
For the compound `COc1cc2c(cc1O)C(c1cccs1)N(Cc1ccc([N+](=O)[O-])o1)CC2` (stereo not given), the composite z-score is 0.298 in test [1]; 1.02 in [5]; 0.156 in test [7]; -0.419 in [8]; 0.32 in test [9]; -0.0859 in test [10]. The z-score was -2.77 (inactive) in test [2], -4.47 (inactive) in [3], -2.27 (inactive) in [4] and -0.73 (inactive) in test [6].
For `C[N+](C)(C)CCCC[C@@H]1NC(=O)[C@@H]2C[C@H](C(=O)NCCCCCN)[C@H](c3ccc(O)cc3)N2C1=O`, the composite z-score in [1] stood at 1.53; in test [5], 2.46; in test [7] it was 0.79; in test [8], 1.01; in [9], 1.09; in [10], 0.239. The z-score in test [2] is -4.09 (inactive); in test [3], -1.1 (inactive); in test [4], -0.978 (inactive); in [6], 1.12 (inactive).
Take `COCCOC(=O)N1C(=O)[C@@]2(c3cc(C#CC4=CCCCC4)ccc31)[C@H](C(N)=O)[C@H]1C(=O)O[C@H](c3ccccc3)[C@H](c3ccccc3)N1[C@@H]2c1ccc(O)cc1`: the composite z-score was determined as 1.55 in test [1]; 3.06 in [5]; 0.725 in [7]; 0.735 in test [8]; 1.13 in [9]; 0.0038 in test [10]. Also, the z-score in test [2] was -1.59 (inactive); in [3], -0.638 (inactive); in [4], 0.0591 (inactive); in test [6], 0.573 (inactive).
Regarding `C=CCN1C(=O)[C@]2(Cc3ccccc3)N=C(c3ccc(OCCCO)cc3)O[C@@H]2c2ccccc21`, the composite z-score is 1.53 in test [1]; 3.13 in test [5]; 0.295 in test [7]; 1.2 in test [8]; 1.15 in test [9]; 0.133 in test [10]. In addition, the z-score is 0.331 (inactive) in test [2], -0.694 (inactive) in test [3], 1.46 (inactive) in test [4] and 0.482 (inactive) in test [6].
Take `O=C(NCc1ccccc1)[C@@H]1c2ccccc2C(=O)N(C2Cc3ccccc3C2)[C@H]1c1ccc(CO)cc1`: the composite z-score in test [1] is 1.56; in [5], 2.03; in test [7], 0.126; in test [8] it was 0.149; in [9], 1.03; in [10], 0.194. In addition, the z-score was 0.106 (inactive) in test [2], 0.287 (inactive) in test [3], 0.644 (inactive) in [4] and -0.874 (inactive) in [6].
As to `COc1ccc([C@H]2OC[C@@H]3CCC(=O)N32)cc1`, the composite z-score is -0.136 in test [1]; 0.399 in test [5]; -0.0699 in test [7]; 0.397 in test [8]; 1.01 in test [9]; 0.0826 in test [10]. The z-score in [2] is -0.481 (inactive); in [3], -0.809 (inactive); in test [4], 0.981 (inactive); in test [6], -0.013 (inactive).
On to `CCOC(=O)C1=CC[C@@H](c2ccccc2)N(S(=O)(=O)c2ccc(C)cc2)[C@H]1c1ccc(CC)cc1`, for which the composite z-score is 1.27 in test [1]; 2.02 in test [5]; 0.05 in [7]; -0.503 in [8]; 0.716 in [9]; 0.279 in test [10]. Also, the z-score in [2] was 0.891 (inactive); in test [3], 1.94 (inactive); in [4], 2.17 (inactive); in test [6], -0.315 (inactive).
